Experiment [1] can be described thus: qHTS assay to identify small molecule HDAC inhibitors - cell viability counter screen (AID 1259365). Further: series mostly up to about 92 µM; nearly all actives have a fitted effect of over 50% in size. The gist of the method: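 After overnight seeding at 1,500 cells per well, wild-type HCT-116 cultures took up compounds in DMSO for 2hr at 37 C. Viable cell content came from luminescence with CellTiter-Glo.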
On the technique in general: Quantitative high-throughput screening tests each substance at several concentrations.

A short description of experiment [2]: qHTS assay to identify small molecule agonists of the sonic hedgehog signaling (Shh) pathway - cell viability counter screen (AID 1259366). Further: nearly all actives have a fitted effect of over 50% in size. The method in brief: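 Same-well cytotoxicity read. Gli1-Luc reporter 3T3 cells; compounds 24hr, 37C/5% CO2; CellTiter-Fluor fluorescence.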
Experiment [3] is described as follows: qHTS assay to identify small molecule antagonists of the sonic hedgehog signaling (Shh) pathway - cell viability counter screen (AID 1259367). Further: nearly all actives have a fitted effect of over 55% in size. The gist of the method: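 Cells: 3T3 Gli1-Luc, 2,000/well, 4 hr pre-incubation. Compounds in DMSO, then conditioned medium. Incubation 24 hr, 37C, 5% CO2. CellTiter-Fluor at 23 hr, 1 hr, fluorescence.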
Experiment [4] in a line: qHTS assay to identify small molecule agonists of the sonic hedgehog signaling (Shh) pathway (AID 1259368; calls by dose curve;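 further: NIH/3T3-derived 3T3Gli1-Luc cells carrying a stable Gli1-driven firefly luciferase reporter; series mostly up to about 92 µM; nearly all actives have a fitted effect of over 15% in size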). The method in brief: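 3T3Gli1-Luc (NIH/3T3 clone, stable Gli1-Luc); 4 hr pre-incubation, then cpd in DMSO 24 hr, 37 C/5% CO2; luciferase reagent 30 min RT; luminescence.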
Experiment [5] in a line: qHTS assay to identify small molecule antagonists of the sonic hedgehog signaling (Shh) pathway (AID 1259369; calls by dose curve; further: nearly all actives have a fitted effect of over 45% in size; further: potency means the concentration at half of the fitted maximal effect). The method in brief:
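3T3Gli1-Luc, conditioned-medium-stimulated, 24hr cpd, 37C/5% CO2; Gli1-driven firefly Luc luminescence after 30min RT with luciferase reagent. Cells plated 4hr before cpd.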

Experiment [6] deals with Estrogen receptor beta (Homo sapiens) (UniProt Q92731). Put plainly: qHTS assay to identify small molecule agonists of the estrogen receptor beta (ER-beta) signaling pathway (AID 1259377; active means well fitted activation curve with a large enough effect in the signal ratio in the repeat runs, not every such curve was filed as active; the % refers to the signal ratio). The method in brief: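 Read-out: beta-lactamase FRET fluorescence. Cell line: ER-beta-UAS-bla HEK293T in 2% charcoal-stripped FBS. Exposure: 16 hr at 37C. Substrate step: 2 h at room temperature.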
Chain of Estrogen receptor beta (Homo sapiens) (Q92731 whole entry, looked up): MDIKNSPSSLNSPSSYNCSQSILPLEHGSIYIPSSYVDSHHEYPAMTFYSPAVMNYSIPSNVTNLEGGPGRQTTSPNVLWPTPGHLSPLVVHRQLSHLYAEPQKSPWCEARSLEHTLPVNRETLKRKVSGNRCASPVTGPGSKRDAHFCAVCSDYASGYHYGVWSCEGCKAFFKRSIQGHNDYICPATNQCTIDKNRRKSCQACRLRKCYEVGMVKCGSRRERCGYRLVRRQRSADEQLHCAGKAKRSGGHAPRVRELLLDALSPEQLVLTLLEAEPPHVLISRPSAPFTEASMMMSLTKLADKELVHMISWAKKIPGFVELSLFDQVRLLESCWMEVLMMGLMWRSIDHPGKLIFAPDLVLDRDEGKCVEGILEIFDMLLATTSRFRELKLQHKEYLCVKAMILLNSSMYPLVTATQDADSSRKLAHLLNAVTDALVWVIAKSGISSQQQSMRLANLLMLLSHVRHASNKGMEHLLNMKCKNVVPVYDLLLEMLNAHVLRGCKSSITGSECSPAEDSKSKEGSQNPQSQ

Experiment [7] is described as follows: qHTS assay to identify small molecule agonists of the androgen receptor (AR) signaling pathway in the presence of an antagonist - cell viability counter screen (AID 1259379).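 Further: MDA-kb2 human breast cancer cells carrying an MMTV luciferase reporter; series mostly up to about 92 µM; nearly all actives have a fitted effect of over 25% in size.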 The gist of the method:
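Cells: MDA-kb2 (MMTV-luc, AR and GR elements), 3,000/well, 5 hr settle. Added: nilutamide 3.0uM final, then compounds (15 conc.). Incubation: 16 hr, 37C, no CO2. Read-out: CellTiter-Fluor, 1 hr, fluorescence.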

Experiment [8] concerns the target Estrogen receptor beta (Homo sapiens) (UniProt Q92731). As to the kind of experiment: qHTS assay to identify small molecule antagonists of the estrogen receptor beta (ER-beta) signaling pathway (AID 1259378; active means well fitted inhibition curve with a large enough effect in the signal ratio in the repeat runs, not every such curve was filed as active; the % refers to the signal ratio). The gist of the method: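 Antagonist mode: compounds added to beta-lactamase reporter HEK293T ER-beta-UAS cells stimulated with E2 (1nM final), 16 hr at 37C. LiveBLAzer B/G FRET substrate, 2 hours room temperature, fluorescence read-out.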

The nature of experiment [9]: qHTS assay to identify small molecule agonists of the estrogen receptor beta (ER-beta) signaling pathway - cell viability counter screen (AID 1259380). Further: nearly all actives have a fitted effect of over 30% in size. The gist of the method: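 HEK293T ER-beta-UAS-bla; 2% CS-FBS; 6 hr pre-plate, 16 hr cpd at 37C/5% CO2; LiveBLAzer read first, then CellTiter-Glo 30 min RT, luminescence.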
Experiment [10] deals with Androgen receptor (Homo sapiens) (UniProt P10275). Put plainly: qHTS assay to identify small molecule agonists of the androgen receptor (AR) signaling pathway in the presence of an antagonist (AID 1259381; calls by dose curve; further: nearly all actives have a fitted effect of over 15% in size). The gist of the method: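 MDA-kb2 cells, 3,000/well, rested 5hr at 37C/0% CO2 → nilutamide 3.0uM final or buffer → compounds, 15 conc. → 16hr at 37C → ONE-Glo, 30min RT → luminescence.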
Chain of Androgen receptor (Homo sapiens) (P10275 whole entry, looked up): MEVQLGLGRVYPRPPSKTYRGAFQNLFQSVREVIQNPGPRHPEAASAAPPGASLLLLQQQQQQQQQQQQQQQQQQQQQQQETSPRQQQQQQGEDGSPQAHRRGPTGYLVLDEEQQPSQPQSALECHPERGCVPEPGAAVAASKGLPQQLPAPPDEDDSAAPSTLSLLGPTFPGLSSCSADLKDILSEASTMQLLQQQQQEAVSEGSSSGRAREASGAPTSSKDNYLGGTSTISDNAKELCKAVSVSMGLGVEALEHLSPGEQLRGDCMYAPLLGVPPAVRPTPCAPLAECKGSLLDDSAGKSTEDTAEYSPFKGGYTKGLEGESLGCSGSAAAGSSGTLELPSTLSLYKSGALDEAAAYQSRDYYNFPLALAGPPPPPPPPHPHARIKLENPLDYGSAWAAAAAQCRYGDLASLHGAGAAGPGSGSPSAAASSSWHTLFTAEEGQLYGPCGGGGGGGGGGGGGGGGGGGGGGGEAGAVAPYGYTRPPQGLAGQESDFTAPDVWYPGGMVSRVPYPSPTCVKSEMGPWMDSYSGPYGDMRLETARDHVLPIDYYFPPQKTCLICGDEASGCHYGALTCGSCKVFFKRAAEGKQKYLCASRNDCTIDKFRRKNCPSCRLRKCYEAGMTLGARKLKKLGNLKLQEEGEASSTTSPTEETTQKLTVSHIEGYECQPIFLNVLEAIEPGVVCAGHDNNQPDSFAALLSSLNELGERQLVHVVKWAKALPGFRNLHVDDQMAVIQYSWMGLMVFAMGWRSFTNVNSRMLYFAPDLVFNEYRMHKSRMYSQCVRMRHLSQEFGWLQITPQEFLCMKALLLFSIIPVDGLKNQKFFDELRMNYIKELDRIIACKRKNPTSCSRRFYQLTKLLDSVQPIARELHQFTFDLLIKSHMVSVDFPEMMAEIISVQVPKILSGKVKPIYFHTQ

This note sets out measurements from PubChem BioAssay (Tox21).

Unmarked numbers belong to inactive results. Inconclusive results are not listed. Active and inactive are the calls of the source. Unless noted, the call rests on the fitted dose curve; in most records, active means well fitted curve in the direction sought with a large enough effect in the repeat runs; inconclusive means weak or mixed curves; inactive means no such curve, though single readings can be large; an effect the other way counts as inactive or inconclusive.
On the % scale 0 is the no-effect control and ±100 the full control effect.

`O=C(/C=C/c1ccccc1)NCCO`: the outcome in [1] and in experiment [4] was inactive. In addition, the Potency entry in [2], in [3], in [5], in [6] and in [7] was “inactive” each time.
Consider `Cc1c(C(C)C)c(=O)n(-c2ccccc2)n1C`, for which the result in [1], in [4], in experiment [8] and in [9] was inactive. For the same molecule, the Potency result in experiment [2], in experiment [3], in experiment [6] and in [7] was “inactive” throughout. Besides, the Potency in experiment [5] was 1.06 µM (active).
Take `COC(/C=C(\C)CCC=C(C)C)OC`: the outcome in experiment [1], in [4], in experiment [8] and in experiment [9] was inactive. Further, the Potency result in [2], in experiment [3], in experiment [5], in experiment [6] and in [7] was “inactive” each time.
Consider `O=C1NC2NC(=O)NC2N1` (stereo not drawn), for which the molecule was classed as inactive in experiment [1], in [4] and in [9]. Besides, the Potency result in [2], in [3], in [5], in experiment [6] and in experiment [7] was “inactive” throughout.
Take `CCN(CCC#N)c1ccccc1`: the result in experiment [1], in experiment [4], in experiment [8] and in experiment [9] was inactive. Further, the Potency entry in [2], in [3], in [5], in experiment [6] and in experiment [7] was “inactive” each time.
On to `NC(=O)NC(=O)Cc1ccccc1`, for which the call in [1], in experiment [4], in experiment [8] and in [9] was inactive. Also, the Potency result in experiment [2], in experiment [3], in experiment [5], in [6] and in experiment [7] was “inactive” in each case.
Consider `CC(=O)c1ccc2c(c1)CCCC2`, for which the outcome in experiment [1], in experiment [4], in experiment [8] and in experiment [9] was inactive. Moreover, the Potency result in experiment [2], in [3], in [5], in experiment [6] and in experiment [7] was “inactive” each time.
As to `O=S1(=O)CCCC1`, the call in experiment [1], in experiment [4], in experiment [8] and in [9] was inactive. Moreover, the Potency entry in experiment [2], in [3], in experiment [5], in [6] and in experiment [7] was “inactive” throughout.
Turning to `CC(=O)N1CCN(c2ccc(O)cc2)CC1`, the outcome in [1], in experiment [4], in experiment [8], in experiment [9] and in experiment [10] was inactive. Besides, the Potency result in experiment [2], in [3], in experiment [5], in experiment [6] and in experiment [7] was “inactive” throughout.
For the molecule `BrC/C=C/CBr`, the activity change, negative = cytotoxicity in [1] was 2.41% [at 19 µM]; in experiment [7], 0.671% [at 19 µM]; in experiment [9], 4.89% [at 19 µM]. Also, the viability change, negative = cytotoxic is 0.645% [at 19 µM] in experiment [2] and -1.72% [at 19 µM] in experiment [3]. In addition, in [4], the activity change was -1.5% [at 18.9 µM]. The activity change, negative = inhibition in [5] was -14% [at 19 µM]. Also, in [6], the activation is 0.425% [at 19 µM]. For the same molecule, in experiment [8], the activity, negative = inhibition was 8.47% [at 19 µM].
Consider `O=CN1CCOCC1`, for which the call in experiment [1], in [4], in experiment [8], in experiment [9] and in experiment [10] was inactive. Also, the Potency entry in [2], in experiment [3], in experiment [5], in experiment [6] and in experiment [7] was “inactive” in each case.
For the molecule `CCC(CO)CO`, the call in experiment [1], in experiment [4], in experiment [8] and in experiment [9] was inactive. The Potency entry in experiment [2], in experiment [3], in [5], in [6] and in [7] was “inactive” throughout.
With `Nc1ccnc(=O)[nH]1`, the outcome in experiment [1], in [4], in [8], in [9] and in experiment [10] was inactive. Besides, the Potency result in [2], in experiment [3], in [5], in experiment [6] and in experiment [7] was “inactive” each time.
With `Cc1ccc(S(=O)(=O)NC(=O)NC2CCCCCCC2)cc1`, the result in experiment [1], in experiment [4], in [8] and in experiment [9] was inactive. Further, the Potency entry in [2], in experiment [3], in [5], in experiment [6] and in experiment [7] was “inactive” in each case.
Consider `C=C(C)C(=O)OC1CC(C)CC(C)(C)C1` (stereo not drawn), for which the call in [1], in experiment [4], in experiment [8] and in [9] was inactive. In addition, the Potency result in [2], in experiment [3], in experiment [5], in [6] and in [7] was “inactive” in each case.
For `O=S(=O)(O)SSS(=O)(=O)O`, the molecule was called inactive in experiment [1], in [4], in experiment [8], in [9] and in [10]. Besides, the Potency entry in [2], in experiment [3], in experiment [5], in experiment [6] and in [7] was “inactive” throughout.
For the molecule `CCCCCCCCCCCCCCCCCCN(C)C`, the molecule was called inactive in experiment [1], in [4], in experiment [8], in [9] and in [10]. The Potency entry in experiment [2], in experiment [3], in experiment [5], in experiment [6] and in experiment [7] was “inactive” throughout.
Turning to `CCCCCCCCCCC`, the call in experiment [1], in [4], in [8] and in experiment [10] was inactive. The Potency entry in experiment [2], in experiment [3], in experiment [5], in experiment [6] and in experiment [7] was “inactive” each time.
Regarding `Cc1ccc2c(c1)c1c3n2CCNC3CCC1` (stereo not drawn), the outcome in [1] and in experiment [4] was inactive. The Potency entry in experiment [2], in experiment [3], in experiment [5], in experiment [6] and in [7] was “inactive” each time.
For the molecule `CCOC(=O)CC#N`, the result in experiment [1], in experiment [4], in [8] and in [9] was inactive. Further, the Potency result in [2], in experiment [3], in experiment [5], in [6] and in experiment [7] was “inactive” each time.
Consider `CC(C)C(=O)Nc1cccc(C(F)(F)F)c1`, for which the molecule was called inactive in experiment [1], in [4], in experiment [8], in [9] and in experiment [10]. In addition, the Potency result in [2], in experiment [3], in experiment [5], in [6] and in [7] was “inactive” in each case.
Take `Nc1nc(=O)n([C@@H]2O[C@H](CO)[C@@H](O)[C@@H]2F)cc1I`: the call in [1], in experiment [4] and in [9] was inactive. In addition, the Potency result in experiment [2], in [3], in experiment [5], in experiment [6] and in experiment [7] was “inactive” in each case.
Consider `CN(C)CCOCCN(C)CCO`, for which the outcome in experiment [1], in experiment [4] and in [9] was inactive. In addition, the Potency entry in experiment [2], in [3], in experiment [5] and in experiment [7] was “inactive” throughout.
`C[N+](C)(C)CC(O)CCl` (stereo not drawn): the molecule was classed as inactive in experiment [1], in experiment [4] and in [9]. Also, the Potency entry in experiment [2], in experiment [3], in experiment [5] and in experiment [7] was “inactive” throughout.
Turning to `COc1ccc(OC)c(NC(=O)CC(C)=O)c1`, the molecule was called inactive in [1], in experiment [4] and in [9]. Also, the Potency entry in experiment [2], in experiment [3], in experiment [5], in experiment [6] and in experiment [7] was “inactive” in each case.
Consider `C=C(C)C(=O)OC`, for which the outcome in experiment [1], in experiment [4] and in experiment [9] was inactive. Moreover, the Potency result in [2], in experiment [3], in [5] and in experiment [7] was “inactive” throughout.
With `CCOC(=O)CCc1ccccc1`, the outcome in experiment [1], in experiment [4] and in experiment [9] was inactive. In addition, the Potency result in experiment [2], in experiment [3], in [5], in experiment [6] and in experiment [7] was “inactive” throughout.
Consider `CNC(=O)C(c1ccccc1)c1ccccc1`, for which the molecule was called inactive in experiment [1], in [4] and in [9]. In addition, the Potency entry in experiment [2], in experiment [3], in experiment [5], in [6] and in experiment [7] was “inactive” in each case.
